PTHR1 ag: qHTS for PTHR1 Agonists: Primary Screen; Parathyroid hormone/parathyroid hormone-related peptide receptor (Homo sapiens), Q03431; HEK293 GP2 PTHR1 cells, GloSensor cAMP luminescence, 1 h; Potency, µM (top dose mostly 115 µM), for inactives: at the highest dose activation, most hits filed as activators; 0.075% of 410,000 active; AID 743266, 2014; also: potency is read from the fitted curve at half-maximal effect; nearly all actives have a fitted effect of over 55% in size
Target sequence (Q03431 whole entry, looked up): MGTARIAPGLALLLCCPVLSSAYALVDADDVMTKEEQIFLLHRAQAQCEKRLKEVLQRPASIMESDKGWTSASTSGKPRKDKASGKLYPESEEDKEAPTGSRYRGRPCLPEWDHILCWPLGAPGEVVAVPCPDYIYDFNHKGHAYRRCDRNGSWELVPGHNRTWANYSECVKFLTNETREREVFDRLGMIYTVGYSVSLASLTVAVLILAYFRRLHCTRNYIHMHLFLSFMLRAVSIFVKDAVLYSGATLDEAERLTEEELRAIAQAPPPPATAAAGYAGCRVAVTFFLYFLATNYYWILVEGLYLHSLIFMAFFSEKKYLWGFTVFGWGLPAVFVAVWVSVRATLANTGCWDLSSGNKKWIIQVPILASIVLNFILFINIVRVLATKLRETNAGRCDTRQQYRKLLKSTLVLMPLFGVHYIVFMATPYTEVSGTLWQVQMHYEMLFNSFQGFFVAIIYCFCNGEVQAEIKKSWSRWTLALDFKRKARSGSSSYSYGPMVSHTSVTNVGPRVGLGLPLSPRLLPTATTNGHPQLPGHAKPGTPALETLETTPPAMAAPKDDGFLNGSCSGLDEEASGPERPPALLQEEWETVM
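HEK-293-derived GP2 cells expressing PTHR1 and a GloSensor cAMP reporter, 3,000/well, plated overnight, given luciferin plus IBMX (each 0.5 mM as added) for 1 h at 37 °C, then compound for 1 h at 37 °C. Luminescence was read after 15 min at room temperature.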
GLP-1R inv ag: qHTS of GLP-1 Receptor Inverse Agonists (Inhibition Mode). HEK293 GLP-1R CRE-luciferase, luminescence, 24 h; GLP-1R form is constitutively active. Potency, µM (highest dose often 38.3 µM), without a hit: at the highest dose activity change, negative = inhibition, hits mostly inhibitors. 1.6% of 410,000 active; also: potency is read from the fitted curve at half-maximal effect; % is scaled to controls: 0 for no effect and ±100 for the full control effect; nearly all actives have a fitted effect of over 55% in size
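Inverse agonists were sought by their lowering of basal cAMP reporter luciferase output in HEK293 cells stably carrying constitutively active human GLP-1R, after 24 h compound treatment.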
GLP-1R agonist: qHTS of GLP-1 Receptor Agonists; AID 624172, 2012; 0.007% of 380,000 active; Potency, µM (highest dose often 45.6 µM), inactives show at the top dose activation, hits mostly activators; HEK293 GLP-1R CRE-luciferase, luminescence, 4-6 h; cells express a hypersensitive GLP-1R form; also: potency is read from the fitted curve at half-maximal effect; % of control where 0% means no effect
GLP1R cytotox: qHTS of GLP-1 Receptor Inverse Agonists: Cytotox Screen | HEK293 cAMP-luciferase reporter cells, luminescence, 24 h | Potency, µM (titrated, usually from 38.3 µM), without a hit: at the top dose activity change, negative = inhibition, actives largely listed as inhibitors | AID 624418, 2012 | 0.13% of 410,000 active;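 also: loss of luciferase light is scored as toxicity; potency is read from the fitted curve at half-maximal effect; % is scaled to controls: 0 for no effect and ±100 for the full control effect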
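Here, cytotoxicity is scored as loss of luminescence. The MLSMR collection was tested on cells seeded in medium containing 10% Nu serum, with a 24 hr compound exposure preceded by 12 hours of culture.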
LDHA block: qHTS assay for inhibitors of human lactate dehydrogenase | purified LDHA, NADH/diaphorase-resazurin fluorescence; active compounds read low | activity change, % (values are at about 110 or 230 µM) | 0.15% of 480,000 active | L-lactate dehydrogenase A chain (Homo sapiens), P00338; in the data active = activity change below about -30%; inconclusive = mostly about -25% to -30%;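 also: plate controls were DMSO wells for no effect and wells without enzyme for full effect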
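Human LDH5 at 2 nM final in Tris HCl pH 7.4 with 0.06 mM NADH and 0.2 mM pyruvate, reacted 5 minutes at room temperature. Remaining NADH coupled via diaphorase/resazurin; resorufin fluorescence read at 0 and 20 minutes, normalized to enzyme-free and DMSO wells.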
IDH1 R132H inh: qHTS for Inhibitors of mutant isocitrate dehydrogenase 1 (IDH1): qHTS; Isocitrate dehydrogenase [NADP] cytoplasmic (Homo sapiens), O75874; IDH1-R132H enzyme, NADPH consumption, diaphorase/resazurin fluorescence; Potency, µM (highest dose often 76.6 µM), without a hit: top-dose activity change, negative = inhibition, actives largely listed as inhibitors; 0.093% of 390,000 active; also: potency is read from the fitted curve at half-maximal effect; % is scaled to controls: 0 for no effect and ±100 for the full control effect; nearly all actives have a fitted effect of over 65% in size
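IDH1-R132H (0.5 ug/mL dispensed) in pH 7.5 Tris buffer was preincubated 30 min with compound, then given a substrate mix of 0.016 mM NADPH and 2 mM alpha-KG for 80 min at room temperature; remaining NADPH was read by diaphorase/resazurin fluorescence.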
Active calls of the source: *; i = inactive; u = inconclusive; x = no result shown; ! = not confirmed by another sample; [ ] = another dose, or the depositor's remark. Sampled rows, rich in hits. Any-hit rate of the full collection: about 1.7%. Unless noted, calls follow the shape of the dose curve; as a rule, active = well fitted curve in the direction sought with a large enough effect; inconclusive = small, poorly fitted or top-dose-only effect, or another doubt; inactive = no such curve, though single readings can be large; an effect the other way counts as inactive or inconclusive.

SMILES	PTHR1 ag	GLP-1R inv ag	GLP-1R agonist	GLP1R cytotox	LDHA block	IDH1 R132H inh
CC(C)C(=O)Nc1nnc2n1CCS2	i	5%	-1%	3%	-3	11%
CCN1/C(=C/c2ccc3cc(C)ccc3[n+]2CC)Sc2ccccc21	-67%	u	-6%	-20%	-15	4%
O=C(Cn1ccc2ccccc21)Nc1ccc2c(c1)OCO2	i	-21%	16%	1%	-36*!	-8%
O=C(c1ccco1)N1CCC(c2nc3c(nnn3Cc3ccccc3Cl)c(=O)[nH]2)CC1	i	49%	15%	-15%	0	0%
COc1cc(CNCCc2ccccc2)cc(Br)c1OCC(=O)Nc1ccccc1C	-1%	7.9µM*	-1%	u	2	10%
O=C(NC1(Cc2ccccc2)CCN(CCCc2ccccc2)C1=O)c1ccccc1 (stereo unspecified)	-3%	11µM*	7%	-16%	2	-2%[38.3 µM]
N#Cc1nc(Cc2ccccc2)oc1N1CCCC1	-2%	6%	37%	-1%	2	0%
CCCCS/C(N)=N/N=C/c1ccccc1O	-37%	u	25%	2.8µM*	-3	-1%
Cc1ccnc(NC(=S)NC(=O)/C=C/c2ccccc2)c1	-14%	17%	-3%	-19%	-2	1%
O=C(Nc1cccc(Cl)c1)c1ccc(NCCCN2CCOCC2)c([N+](=O)[O-])c1	-38%[57.5 µM]	5µM*	-10%	-10%	-7	10%
CCCc1cc(=O)oc2c(C)c(OCC(=O)NCc3cccnc3)ccc12	x	x	x	x	-2	x
O=S(=O)(c1ccccc1)N(Cc1nc(-c2ccccc2)no1)C1CCCCC1	-9%	6.3µM*	7%	5%	-3	6%
CCNC(=O)c1cccc(NC(=O)c2cc(C3CC3)nc3c2cnn3C(C)C)c1	i	10µM*	12%	-18%	-2	-6%
CCCNC(=S)Nc1cc2oc3ccccc3c2cc1OC	-7%	8.9µM*	-6%	-15%	0	9%
S=C1SCN(Cc2ccccc2)CN1Cc1ccccc1	-7%	u	25%	u	-2	0%
N#Cc1ccc(S(=O)(=O)Nc2c(NCC3CCCCC3)c3ccccc3oc2=O)cc1	x	x	x	x	-2	x
CCc1ccc(N(C(=O)c2snc(C(N)=O)c2N)C(C(=O)NC2CCCC2)c2ccco2)cc1 (stereo unspecified)	-5%	u	12%	-3%	-6	-25%
Cc1occc1-c1nnc(SCC(=O)NC2CCCC2)n1C	i	16%	1%	-1%	2	6%
N#CC1c2ccccc2-c2ccccc2N1C(=O)c1ccccc1 (stereo unspecified)	i	7.1µM*	17%	-23%	-10	-2%
CC(=O)N1CCc2c(sc3c2c(=O)n(-c2ccccc2C)c(=O)n3Cc2cccc(F)c2)C1	-50%	0%	x	-10%	-5	-23%
COc1ccc(-c2noc(CCC(=O)NCC3CCN(Cc4cccc(C)c4)CC3)n2)cc1	-8%	11µM*	3%	-29%	-5	2%
COc1ccc(C/C(N)=N/OC(=O)c2ccc(Cl)cc2)cc1	i	-1%	12%	-8%	-14	-8%
O=C(c1c(F)cccc1F)N(Cc1ccc2[nH]ccc2c1)C1CC1	x	x	x	x	1	x
CC(C)(C)OC(=O)N(Cc1ccccc1)Cc1ccccc1OCc1cccc(NC(=O)C2CC2)c1	-22%	10µM*	3%	-2%	0	2%[38.3 µM]
O=C(NC1CCCc2ccccc21)c1cc(-c2cccnc2)nc2ccc(Cl)cc12 (stereo unspecified)	x	x	x	x	3	x
SMILES	PTHR1 ag	GLP-1R inv ag	GLP-1R agonist	GLP1R cytotox	LDHA block	IDH1 R132H inh
COc1ccc(C(=O)C2CCCN(Cc3ccc4nonc4c3)C2)c(OC)c1 (stereo unspecified)	-12%	10µM*	5%	1%	0	9%
CCOC(=O)c1cc(-c2ccc(F)cc2)n(CCC(=O)Nc2ccccc2OC)c1C	-10%	10µM*	x	-3%	-5	-4%
CC(C)c1ccc(NC2CCCN(C(=O)c3ccsc3)C2)cc1 (stereo unspecified)	-38%	10µM*	-1%	21%	4	10%
CCNC(=O)NC(=O)CN(CC(C)O)c1ccccc1 (stereo unspecified)	x	x	x	x	13	x
COC(=O)c1ccc(NC(=S)NC2CC(C)(C)NC(C)(C)C2)cc1	-18%	8.9µM*	-5%	0%	-12	-1%
CC1CC(C)CN(CCOc2cccc(Cl)c2Cl)C1 (stereo unspecified)	18%	-17%	-2%	2%	-12	0%
O=C(NCC12CC3CC(CC(C3)C1)C2)c1cc2n(n1)C(C(F)(F)F)CC(c1ccco1)N2 (stereo unspecified)	i	3.5µM*	1%	-9%	-6	3%
Cc1ccc2nc(-c3ccc(NC(=O)C4CCCO4)cc3)[nH]c2c1 (stereo unspecified)	-21%[57.5 µM]	7.9µM*	-19%	4%	-3	8%
CCOc1ccccc1NC(=O)Nc1ccc2c(c1)CCC2	-3%	10µM*	13%	-15%	0	-2%
Cc1[nH]n(-c2ccccc2)c(=O)c1/C=N/N1C(=O)c2cccc3cccc(c23)C1=O	i	13µM*	6%	u	-1	1%
O=C(/C=C/c1ccc(Cl)cc1)N1CCOCC1	-11%	21%	9%	-10%	-12	-3%
O=C(Nc1cc(-c2ccccc2)nn1C1CCS(=O)(=O)C1)c1ccco1 (stereo unspecified)	x	x	x	x	-9	x
O=C(OCc1cn([C@@H]2C[C@H](c3ccc(Cl)cc3)N(C(=O)C3CCCCC3)C[C@H]2O)nn1)c1ccccc1	-20%	u	2%	11%	-2	-4%
CCN(CC1COc2ccccc2O1)C(=S)Nc1ccccc1 (stereo unspecified)	-37%	0%	-1%	-9%	-4	0%
CC(C)(C)CC(=O)OCc1cc(=O)oc2cc(O)ccc12	x	x	x	x	6	x
COc1ccc2[nH]cc(CCNC(=O)Nc3ccccc3)c2c1	1%	u	6%	-4%	-4	18%
O=C(NCc1cccs1)Nc1cc(Cl)ccc1Cl	-1%	u	32%	10µM*	-18	-5%

Bioassay records as filed in PubChem BioAssay.
